# Experimental data taken from the supplement of paper PMC6555819.
# Tests used:
# Test in all cases: PBM binding z-score (relative to random genomic background probes); higher = stronger binding; sequences stand for … in GC…GCGATTGACAGCGTAGAATGAAGG
# [1] = system: FXR:RXRa (NR concentration 270 nM, RXRa partner concentration 90 nM)
# Procedure, shortened: (§1)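 Antibodies against each partner of ligand-free nuclear receptor dimers (one per run) detected binding on custom Agilent 4×180K protein-binding microarrays after 1 h incubation. The double-stranded probes had 34-nt variable regions carrying direct-repeat seeds, single-nucleotide variants, half-site ablations and random human genomic background sequences. Binding z-scores, from regression-normalized fluorescence, use the random background probes as reference.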
# [2] = system: LXRa:RXRa (NR concentration 270 nM, RXRa partner concentration 90 nM)
# Procedure, shortened: as §1
# [3] = system: LXRa homodimer (NR concentration 270 nM)
# Procedure, shortened: as §1
# [4] = system: LXRb:RXRa (NR concentration 270 nM, RXRa partner concentration 90 nM)
# Procedure, shortened: as §1
# [5] = system: LXRb homodimer (NR concentration 270 nM)
# Procedure, shortened: as §1
# [6] = system: PPARa:RXRa (NR concentration 270 nM, RXRa partner concentration 90 nM)
# Procedure, shortened: as §1
# [7] = system: PPARg:RXRa (NR concentration 180 nM, RXRa partner concentration 90 nM)
# Procedure, shortened: as §1
# [8] = system: PPARg:RXRa 270nM:90nM, anti-RXR (NR concentration 270 nM, RXRa partner concentration 90 nM)
# Procedure, shortened: as §1
# [9] = system: PPARg:RXRa 30nM:10nM, anti-RXR (NR concentration 30 nM, RXRa partner concentration 10 nM)
# Procedure, shortened: as §1
# [10] = system: PPARg:RXRa 90nM:30nM, anti-RXR (NR concentration 90 nM, RXRa partner concentration 30 nM)
# Procedure, shortened: as §1
# [11] = system: PPARg:RXRa DBDmut IVT, anti-RXR (DBD mutation: RXRa K156A/R161A, NR concentration 270 nM, RXRa partner concentration 90 nM)
# Procedure, shortened: as §1
# [12] = system: PPARg:RXRa IVT, anti-PPARg (NR concentration 270 nM, RXRa partner concentration 90 nM)
# Procedure, shortened: as §1
# [13] = system: PPARg DBDmut:RXRa IVT, anti-PPARg (DBD mutation: PPARg1 K132A/R137A, NR concentration 270 nM, RXRa partner concentration 90 nM)
# Procedure, shortened: as §1
# [14] = system: PPARg DBDmut IVT, anti-PPARg (DBD mutation: PPARg1 K132A/R137A, NR concentration 270 nM)
# Procedure, shortened: as §1
# [15] = system: PPARg homodimer (NR concentration 180 nM)
# Procedure, shortened: as §1
# [16] = system: PXR:RXRa (NR concentration 270 nM, RXRa partner concentration 90 nM)
# Procedure, shortened: as §1
# [17] = system: PXR homodimer (NR concentration 270 nM)
# Procedure, shortened: as §1
# [18] = system: RARa:RXR (NR concentration 270 nM, RXRa partner concentration 90 nM)
# Procedure, shortened: as §1
# [19] = system: RARa homodimer (NR concentration 270 nM)
# Procedure, shortened: as §1
# [20] = system: RARb:RXRa (NR concentration 270 nM, RXRa partner concentration 90 nM)
# Procedure, shortened: as §1
Sequence,PBM binding z-score [1],PBM binding z-score [2],PBM binding z-score [3],PBM binding z-score [4],PBM binding z-score [5],PBM binding z-score [6],PBM binding z-score [7],PBM binding z-score [8],PBM binding z-score [9],PBM binding z-score [10],PBM binding z-score [11],PBM binding z-score [12],PBM binding z-score [13],PBM binding z-score [14],PBM binding z-score [15],PBM binding z-score [16],PBM binding z-score [17],PBM binding z-score [18],PBM binding z-score [19],PBM binding z-score [20]
ATCTCTAGGTAAGACTCAGTGCAGTGAAGAACGC,0.188,0.383,0.212,-0.0859,0.687,-0.163,-0.0807,0.0157,0.104,-0.0649,1.64,0.686,0.237,0.958,0.398,0.339,0.592,0.223,0.328,-0.152
TAGTCTAGGTCATTCAGGGGCCAGTATAGAAAGC,4.17,4.28,2.05,3.15,3.06,4.05,4.7,4.38,2.33,3.77,5.32,5.97,1.69,1.74,2.29,2.53,0.48,3.32,0.639,3.73
CCGTACGGGTCACTCCAGGTTATAGCATCGGAGT,5.48,7.91,1.62,5.38,-0.751,4.45,2.97,3.49,1.05,1.9,1.15,2.49,-0.309,-1.04,1.42,5.22,0.156,3.89,-0.104,3.64
CCTCGGAGGACTGAAGGTCAGAGCTGTCCGCTTT,0.88,1.89,0.285,0.745,-0.722,1.46,-0.679,0.572,-0.9,-0.111,-0.418,-0.254,-2.59,-3.05,0.742,1.32,-0.196,1.28,-0.166,2.38
TTACCAAGGTGAAAGGTCGTTGACGCACGCCTTG,4.03,3.4,0.245,2.91,-0.135,5.49,8.84,8.07,6.9,8.64,2.81,4.77,0.591,0.0484,2.15,4.13,0.552,5.9,-0.179,3.21
CCTACTGGGCCAAGGTCATTCATCAGTCAAAGCA,3.63,3.65,1.71,3.07,0.00532,4.07,3.93,4.44,1.62,3.51,4,4.59,-0.258,-0.0447,2.02,3.93,1.66,3.84,0.345,3.34
CCTATTAGCTGACCATAAGGGCAACCGAAGCTCG,0.524,0.335,0.221,0.0745,0.36,0.273,0.333,-0.0328,-0.243,-0.184,0.163,0.429,-0.689,0.266,1.42,0.183,0.353,0.375,0.765,1.18
CCTCCTGGGCCATTCAGAGGTCATTGATCATATG,2.62,4.24,6.14,3.46,-0.028,3.23,0.59,1.78,0.334,0.958,0.035,1.4,-0.946,-1.05,2.13,4.87,2.7,4.93,0.138,3.04
TGTAGTTGGTCACGGAGGTCACACACGACGGGTA,3.41,3.44,2.52,3.09,0.847,3.87,3.72,3.52,1.51,2.93,0.726,3.95,0.96,0.805,2.4,4.14,0.948,4.35,0.915,3.87
CGAACTAAGTCAGAACAGGACAGTGAAGGATGAT,-0.105,-0.427,0.0634,-0.842,-0.576,-0.444,0.514,-0.265,0.171,-0.00279,0.607,0.0567,0.659,0.276,0.404,-0.17,0.204,0.137,0.452,-0.103
CCGAGTCGGTTATGGGGCATTCAGGCAACGGTGA,-0.323,-0.235,-0.49,-0.14,-0.656,0.438,0.463,1.66,-0.306,0.771,0.293,0.608,-1.56,-1.49,0.196,-0.541,-0.48,-0.567,-0.241,0.404
CCTAGTTGGTCAAGGTCACAAACGCTATAGGTAC,3.97,3.32,1.64,3.45,0.933,3.93,3.16,3.43,1.09,2.53,2.22,3.73,1.23,1.64,2.99,3.94,1.93,4.17,2.34,4.05
CCGACTGGGGCTAGGTTACCATAACGCACAGCCA,-0.553,-0.225,-0.483,-0.184,-0.938,-0.107,0.784,0.0405,-0.564,-0.369,0.166,0.0447,-1.21,-1.97,-0.278,-0.509,-0.572,-0.318,-0.21,0.392
ACTAGCAGGCCAAGGGTCACTCAAGATTAGTCCG,2.48,2.76,0.0687,2.81,-0.402,4.43,7.75,7.53,7.41,8.63,0.983,4.06,-0.0619,-0.0525,2.65,3.21,-0.112,3.84,0.215,3.41
CCTAGCAAGCCAGGGTCACTCAAGCATTTCGCTT,2.31,1.92,-0.142,2.16,-1.12,3.13,0.169,1.09,-0.503,0.224,-0.127,0.222,-0.962,-1.46,0.888,2.78,0.054,3.42,-0.000742,2.41
CTATCAAGGTGAACAAGGTCGTTGATTACTATTC,1.16,1.14,-0.163,1.54,-0.39,2.47,1.53,1.51,0.103,0.808,3.58,3.69,0.759,0.594,0.866,2.7,2.19,2.38,0.109,2.22
TATACAGGGTCAAGGGCCAGAGTACGAATGTCGA,6.63,5.65,1.91,4.4,2.42,5.8,7.15,6.47,3.84,5.91,2.4,4.69,2.98,1.83,3.27,3.99,0.571,4.97,1.16,4.61
CCAGACAGTTGAAAGGTAACTCAGTCTGGTACGC,0.192,0.408,-0.24,0.365,-0.0531,1.47,0.992,1.75,0.231,0.964,0.0148,0.0044,-0.176,-0.589,0.762,0.219,0.144,0.485,0.568,0.56
TCTAGTTGGTCACGGAGGTCACACTCGACGGGTA,3,3.28,2.58,3.06,0.84,3.75,2.84,3.93,3.54,3.5,2.74,4.57,1.32,0.684,2.95,4.31,1.37,4.2,1.39,3.91
CGTCAAAGTACAAGGTAACGTAACAGAAAGCAGC,0.052,-0.143,-0.279,0.0117,-0.288,0.136,0.969,0.307,0.31,0.0776,0.112,0.638,-0.0581,-0.118,0.323,-0.0227,-0.131,0.281,0.369,1.1
CTTACTGGGCCACGAAAGGTCATTGATTCAGTGA,5.51,6.24,4.47,5.13,0.827,5.66,6.99,6.33,4.14,5.7,7.15,7.26,1.25,0.41,3.04,5.88,2.14,5.98,0.212,4.38
CGTTACGGGTCACTGACAGGTTATAGCATTTGGA,5.82,4.13,0.216,3.8,-0.201,5.54,4.6,4.21,1.79,3.39,3.65,3.74,0.269,0.284,2.14,3.75,-0.254,4.61,0.338,3.93
CCTACTGGGGCATCAGGTCATTGATATCAACGTT,1.51,1.23,1.04,1.47,-0.819,3.15,4.22,4.7,2.26,4.13,5.37,6.32,1.29,0.377,2.41,1.8,0.7,2.41,0.207,2.36
TCATATAGGTAAAAGGTGAACGTCGGTGTGGTAA,2.13,2,0.308,1.96,0.0983,5.54,9.49,8.84,8.77,9.46,5.71,5.6,1.12,1.53,1.65,1.86,0.862,2.9,1.07,2.15
ATACCAAGGTGATCGTGAGGTCGTTGGTACTAAC,1.53,1.48,0.698,0.769,0.221,1.51,0.281,0.597,-0.201,0.338,0.259,1.28,-0.235,-0.0791,0.658,2.89,0.856,2.43,-0.116,1.43
GCTAGTTGGTCAGAAAAAGGTCACACACCGGTCG,2.95,3.7,3.13,3.75,0.434,4.21,1.74,3.02,0.669,2.14,0.771,2.29,-0.31,-0.0601,4.2,4.56,1.01,5.62,1.53,4.17
ACAGACAGGTGATGAAGGTGACTCAGGCTATCAT,0.202,0.0616,-0.267,0.143,-0.348,0.764,0.82,0.457,-0.1,0.274,0.111,0.845,0.651,0.382,0.791,0.114,0.191,0.48,0.471,0.728
TCATATAGGTACACAGGTGAAAGTCCGTAAGTTA,0.94,1.1,0.566,1.09,0.0342,1.94,2.32,3.69,4.18,4.15,3.06,2.34,0.518,0.496,1.23,1,0.981,0.908,1.26,0.943
AGAATGAGGTTAAGAGCAGGGAAACAGAATACAT,2.07,1.9,-0.281,1.52,-0.266,3.4,1.98,2.15,0.589,1.22,2.72,2.37,0.618,0.293,0.456,1.09,0.121,1.69,-0.0125,1.71
